L3MBTL1 block = inhibitors of human L3MBTL1 | actives 0.66% (n = 230,000) | Q9Y468 | AlphaScreen L3MBTL1–H3K9me1 peptide binding | Potency, µM (series often up to 57.1 µM), inactives show at the highest dose activity, negative = inhibition, actives largely listed as inhibitors; note: nearly all actives have a fitted effect of over 60% in size
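AlphaScreen assay: L3MBTL1 (50 nM final) was preincubated 30 min at room temperature with biotinylated H3(1-15)K9me1 peptide (75 nM final), then 30 min with library compounds; streptavidin donor and nickel chelate acceptor beads (10 ug/mL final) added, 30 min dark.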
BLM inh = blocks DNA unwinding by human BLM helicase. actives 0.2% (n = 350,000). Potency, µM (titrated, usually from 56.1 µM), for inactives: top-dose activity change, negative = inhibition, most hits filed as inhibitors. recombinant BLM DNA unwinding, fluorescence dequenching;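 note: plate controls were vehicle for no effect and no enzyme for full effect; nearly all actives have a fitted effect of over 35% in size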
RECQ1 inh = blocks DNA unwinding by human RECQ1. AID 2549. P46063. RECQ1 DNA unwinding, red fluorescence kinetic read. actives 0.54% (n = 240,000). Potency, µM (series often up to 57.3 µM), for the others: at the top dose activity, negative = inhibition, hits mostly inhibitors;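 note: plate controls were vehicle for no effect and no enzyme for full effect; nearly all actives have a fitted effect of over 30% in size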
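50 nM RECQ1T1 preincubated 15 min with compound in Tris pH 8.0 buffer with MgCl2, DTT, Tween-20 and 2.5 ug/ml poly(dI-dC); started with 200 nM TAMRA/BHQ-2 forked duplex and 2 mM ATP. Unwinding read as fluorescence (525/598 nm), two reads 2 h apart.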
APE1 inh = APE1 (human) endonuclease inhibition; P27695; recombinant APE1, TAMRA/BHQ-2 abasic DNA cleavage fluorescence; Potency, µM (series often up to 65.8 µM), without a hit: top-dose activity change, negative = inhibition, most hits filed as inhibitors; actives 0.35% (n = 350,000);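 note: plate controls were vehicle for no effect and reference inhibitor for full effect; nearly all actives have a fitted effect of over 55% in size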
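Step 1: APE1 (0.75 nM) with compound, 15 min RT. Step 2: add 50 nM fluorophore/quencher THF duplex. Step 3: three fluorescence reads 60 s apart (525/598 nm); read 3 minus read 1 = reaction progress.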
GoLoco inh red = inhibitors of human Gai1-RGS12 GoLoco interaction (red fluorophore). P63096. Gai1:RGS12 GoLoco peptide FP, rhodamine, 10 min. Potency, µM (highest dose often 61.6 µM), for the others: at the highest dose activity, negative = inhibition, hits mostly inhibitors. actives 0.44% (n = 230,000). AID 880; active = well fitted inhibition curve with a large enough effect, not every such curve was filed as active; inactive = no such curve, though single readings can be large or run the other way; note: nearly all actives have a fitted effect of over 30% in size
Target sequence (P63096 whole entry, looked up): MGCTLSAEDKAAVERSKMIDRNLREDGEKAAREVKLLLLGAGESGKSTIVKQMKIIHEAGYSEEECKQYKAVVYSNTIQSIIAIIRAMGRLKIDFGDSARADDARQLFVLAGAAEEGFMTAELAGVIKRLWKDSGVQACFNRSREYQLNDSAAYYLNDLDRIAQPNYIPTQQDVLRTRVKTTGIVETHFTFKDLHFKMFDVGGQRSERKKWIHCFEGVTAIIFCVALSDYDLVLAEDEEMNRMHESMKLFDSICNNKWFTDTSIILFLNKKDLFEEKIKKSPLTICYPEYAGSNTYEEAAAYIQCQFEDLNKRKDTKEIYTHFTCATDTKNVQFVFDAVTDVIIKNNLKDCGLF
KDM4E inh = blocks human JMJD2E demethylase activity; actives 1.6% (n = 230,000); Potency, µM (titrated, usually from 57.1 µM), inactives show at the highest dose activity change, negative = inhibition, hits mostly inhibitors; JMJD2E catalytic domain, FDH-coupled NADH fluorescence (FDH is formaldehyde dehydrogenase);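 note: 0% = wells with enzyme and -100% = buffer wells without enzyme; nearly all actives have a fitted effect of over 50% in size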
The depositor's hits bear a star; i = inactive; ? = inconclusive; . = not tested or not shown; [ ] = dose if it differs, or a comment. This is one part of a sample in which hits are shown more often than they occur. Unless noted, calls come from the whole dose curve; as a rule, active = well fitted curve in the direction sought with a large enough effect; inconclusive = small, poorly fitted or top-dose-only effect, or another doubt; inactive = no such curve, though single readings can be large; an effect the other way counts as inactive or inconclusive. Unless noted, % is set by controls: 0 for no effect and ±100 for the full control effect; potency is the fitted concentration of half-maximal effect.

SMILES | L3MBTL1 block | BLM inh | RECQ1 inh | APE1 inh | GoLoco inh red | KDM4E inh
COc1ccc(OC)c(NC(=O)CC(=O)Nc2ccc3nc4n(c(=O)c3c2)CCCCC4)c1 | . | -4% | . | . | . | .
COc1ccc(-c2noc(-c3ccc(NCC4CCCO4)c([N+](=O)[O-])c3)n2)cc1 (stereo not drawn) | . | -5% | . | . | . | .
COC(=O)c1ccc(NC(=O)c2c(-c3ccccc3)c(-c3ccccc3)nn(C)c2=O)cc1 | . | 0% | . | . | . | .
Cc1ccccc1/C=C/C1=NCCN1 | 1% | . | -4% | -4% | -6% | 18µM*
Cc1ccc(N(CC(=O)Nc2ccccc2C(=O)NCc2ccco2)S(=O)(=O)c2ccccc2)cc1C | . | -8% | i | -5% | 14% | ?
Oc1ccc(N=Nc2c(O)ccc3ccccc23)cc1 | 18µM* | -22% | 35µM* | -12% | 181% | -16%
COc1ccc(Cl)c(Cn2cnc3c(cnn3C(C)(C)C)c2=O)c1F | . | . | . | -4% | . | .
C=CCc1c(C)nc(C)nc1N/N=C/c1ccccc1O | ? | 5% | -7% | -6% | 6% | 3.2µM*
COc1cc(/C=C2\SC(=S)N(Nc3ncc(C(F)(F)F)cc3Cl)C2=O)ccc1O | . | -20% | 28µM* | ? | 359% | -5%
COC(=O)N1C(/C=C/c2ccc3c(c2)OCO3)=Cc2ccccc2C1CC(C)=O (stereo not drawn) | . | 2%[12.4 µM] | i[11.5 µM] | -9%[12.4 µM] | 3%[14.2 µM] | ?
CC(=O)OC1CC2C(C)(C)C(O)CC[C@@]2(C)C2CC[C@@]3(C)C(c4ccoc4)OC(=O)C4O[C@@]43[C@]12C (stereo partly drawn) | . | -7% | -9% | -4% | 2% | -9%
CC1=C/C(=N\OS(=O)(=O)c2ccccc2)C(C(C)C)=CC1=O | -10% | -1% | -4% | -3% | -1% | 4µM*
Cc1ccccc1NC(=O)CN1C(=O)S/C(=C\c2ccc(-c3cccc(C(=O)O)c3C)o2)C1=O | -2% | -1% | i | 0% | 99% | -6%
COc1ccc(N2Cc3cccc(C(=O)N4CCOCC4)c3C2=O)cc1 | . | -1% | -9% | -5% | 7% | -12%
Cn1nc([N+](=O)[O-])nc1Oc1ccccc1F | -1% | -10% | -2% | 3% | 6% | 4%
CCOC(=O)C1CN(S(=O)(=O)c2ccccc2)c2cc(S(=O)(=O)CC)ccc2O1 (stereo not drawn) | -2% | -3% | -12% | -4% | -4% | 0%
COc1ccc(CN2C(=O)Cc3c2nc(N)c2c(N)nc(N4CCCCC4)c(C#N)c32)cc1 | -3% | -20% | 0% | -8% | 92% | 14µM*
CCOc1cccc(CNc2ccc(O)cc2)c1OCc1ccccc1Cl | 40µM* | ? | i | 1% | -27% | 0%
Cc1cccc(NC(=O)c2oc3ccccc3c2NC(=O)Cc2coc3c(C)c(C)ccc23)c1 | . | 0% | . | . | . | .
CC[C@H]1OC(=O)C[C@@H](O)[C@H](C)[C@@H](O[C@@H]2O[C@H](C)[C@@H](O)[C@H](N(C)C)[C@H]2O)[C@@H](CCN2C[C@H](C)C[C@H](C)C2)C[C@@H](C)C(=O)/C=C/C(C)=C/[C@@H]1CO[C@@H]1O[C@H](C)[C@@H](O)[C@@H](OC)[C@H]1OC | . | . | . | -2% | . | .
COc1cc(/C=C2/SC(=S)N(CC3CCCO3)C2=O)ccc1O (stereo not drawn) | -27% | -19% | 32µM* | ? | 248% | -3%
COc1ccccc1CNC(=O)C1CCCN(S(=O)(=O)c2ccc3c(c2)oc(=O)n3C)C1 (stereo not drawn) | . | -1% | . | . | . | .
CCCc1nc2ccccc2c(=O)n1/N=C/c1ccc(O)cc1O | -7% | -9% | -5% | -1% | 4% | 32µM*
COc1ccccc1CNC(=O)C(NS(=O)(=O)c1cccs1)C(C)C (stereo not drawn) | . | -3% | . | . | . | .
FC(F)(F)C1=Nc2cccc3cccc(c23)N1 | 2.5µM* | . | . | -5% | . | .
SMILES | L3MBTL1 block | BLM inh | RECQ1 inh | APE1 inh | GoLoco inh red | KDM4E inh
Cc1c(NC(=S)N/N=C/c2ccc([N+](=O)[O-])cc2O)c(=O)n(-c2ccccc2)n1C | . | -1% | 3% | -7% | 0% | 10µM*
COc1ccc(N=Nc2[nH]c3ccc(C)cc3c2O)cc1 | -12% | 0% | -1% | 14% | 3.2µM* | -16%
CC1(COc2ccc(C[C@H]3SC(=O)NC3=O)cc2)CCCCC1 | . | -19% | 6% | 8% | -5% | 5%
Cc1snc(SCC(=O)c2ccc([N+](=O)[O-])cc2)c1C#N | -7% | -10% | i | -8% | 14µM* | 4.5µM*
Cc1cccc(Nc2nc3c(S(=O)(=O)c4ccc(Br)cc4)nnn3c3ccsc23)c1C | . | -8% | . | . | . | .
CCN(CC)C(=O)CSc1nc2ccccc2c(=O)n1-c1cccc(OC)c1 | . | -2% | 15% | -1% | -10% | 2%
CCOC(=O)c1ccc(N2C(=O)c3n[nH]c(-c4ccco4)c3C2c2ccc(C)cc2)cc1 (stereo not drawn) | . | -17% | . | . | . | .

From PubChem
